From PubChem BioAssay
Only some compounds are listed: those with a hit (about 9.4% of all), similar ones and a draw of the others.
SMN2 splice up: SMN2 splice variant enhancement. HEK293 SMN2-luciferase splicing reporter, luminescence, 30-36 h. Potency, µM (series often up to 46.1 µM), hits mostly activators. actives 2.8% (n = 210,000). AID 1458; further: nearly all actives have a fitted effect of over 55% in size
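HEK293 cells carry an SMN2 minigene-luciferase reporter in which exon 7 inclusion puts luciferase in frame. Cells were seeded at 2000 cells/well, attached for 10-12 hours, then exposed to compounds for 30-36 hours at 37C before ONE-Glo luminescence.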
Rab9 prom act: Rab9 promoter activation; Huh7 Rab9 promoter-luciferase reporter, luminescence, 24 h; Potency, µM (doses to about 9.22 µM), most hits filed as activators; actives 2.8% (n = 320,000); AID 485297; further: nearly all actives have a fitted effect of over 60% in size
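Cell-based reporter: Huh7 stable for Rab9 promoter-driven luciferase, plated in reduced-serum medium with 10% FBS at 1500 cells/well, compound-treated 24 h at 37 °C, luminescence read after 10 min reagent.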
ELG1 genotox: induces genotoxicity in HEK293T cells with luciferase-tagged ELG1. HEK293T ELG1-luciferase reporter, luminescence, 16 h. Potency, µM (doses to about 46 µM), usual class: activators. actives 1.3% (n = 330,000); further: nearly all actives have a fitted effect of over 60% in size
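After overnight (16 hr) compound treatment at 37 °C, ELG1-luciferase HEK293T cells were lysed with ONE-Glo; luminescence quantified 30 min later at room temperature.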
ELG1 repair inh: inhibitors of ELG1-dependent DNA repair in HEK293T cells | actives 2.3% (n = 330,000) | AID 504467 | Potency, µM (doses to about 46.1 µM), usual class: inhibitors | HEK293T ELG1-luciferase reporter, luminescence, 16 h; DNA damage induced by 5-fluorouridine; further: nearly all actives have a fitted effect of over 55% in size
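Reporter activity after DNA damage by 5-fluorouridine is monitored. Compound-treated cells incubate 16 hr at 37 °C, then ONE-Glo is added for 30 min before luminescence reading.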
FLuc modulator: firefly luciferase modulation, counter-screen for miR-21 project; P08659; purified FLuc, Km substrates, luminescence inhibition; Potency, µM (titrated, usually from 57.5 µM), usual class: inhibitors; actives 6.9% (n = 360,000); further: nearly all actives have a fitted effect of over 55% in size
Target sequence (P08659 whole entry, looked up): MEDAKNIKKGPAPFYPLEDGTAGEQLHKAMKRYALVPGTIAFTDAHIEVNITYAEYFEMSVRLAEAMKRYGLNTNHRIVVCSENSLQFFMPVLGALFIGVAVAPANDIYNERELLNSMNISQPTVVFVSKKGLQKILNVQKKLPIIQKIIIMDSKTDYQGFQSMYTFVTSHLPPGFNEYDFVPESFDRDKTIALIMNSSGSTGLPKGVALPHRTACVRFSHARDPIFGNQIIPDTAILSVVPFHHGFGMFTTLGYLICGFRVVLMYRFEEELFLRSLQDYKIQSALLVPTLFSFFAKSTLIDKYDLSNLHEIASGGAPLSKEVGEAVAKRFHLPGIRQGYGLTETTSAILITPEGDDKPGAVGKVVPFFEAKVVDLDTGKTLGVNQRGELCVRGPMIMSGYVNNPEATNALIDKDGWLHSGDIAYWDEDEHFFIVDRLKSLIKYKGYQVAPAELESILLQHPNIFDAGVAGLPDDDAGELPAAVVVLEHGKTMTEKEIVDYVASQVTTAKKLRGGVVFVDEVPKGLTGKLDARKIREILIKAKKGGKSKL
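Purified P. pyralis luciferase (10nM final) with 10uM D-luciferin and 10uM ATP (Km levels) in 50mM Tris acetate pH 7.5, 10mM Mg acetate, 0.01% Tween-20, 0.05% BSA; qHTS 6-point titration, ~60 µM downward; luminescence read.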
NPC1 prom act: NPC1 promoter activation; Huh7 NPC1 promoter luciferase reporter, 24 h; Potency, µM (highest dose often 9.22 µM), actives largely listed as activators; actives 2.4% (n = 320,000); further: nearly all actives have a fitted effect of over 60% in size
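Compounds in DMSO were transferred onto Huh7 NPC1-luciferase reporter cells pre-incubated 2 h; after 24 h at 37 °C, Amplite reagent was dispensed and luminescence recorded 10 min later.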
A number is an active result; i = inactive; ? = inconclusive; nt = no result shown; [ ] = another dose, or the depositor's remark. The call rests on the fitted dose curve; in most records, active means well fitted curve in the direction sought with a large enough effect; inconclusive means small, poorly fitted or top-dose-only effect, or another doubt; inactive means no such curve, though single readings can be large; an effect the other way counts as inactive or inconclusive.

SMILES | SMN2 splice up | Rab9 prom act | ELG1 genotox | ELG1 repair inh | FLuc modulator | NPC1 prom act
O=C(CC1C(=O)NCCN1CC1CCCCC1)NCc1ccc(F)cc1F (stereo not drawn) | nt | 2.8µM | ? | ? | ? | 2.8µM
Cc1c(C(=O)NCc2ccccc2Cl)sc2nc3n(c(=O)c12)CCCCC3 | nt | nt | nt | nt | i | nt
O=C(/C=C/c1ccc(Cl)cc1Cl)Nc1ccncc1 | i | i | ? | ? | 3.4µM | i
Cc1ccc2c(COC(=O)c3cnc(C)cn3)cc(=O)oc2c1 | i | i | i | i | ? | i
CSc1nc(N)n2nc(-c3ccccc3)cc2n1 | nt | 2.2µM | 10µM | ? | 3.4µM | 2µM
CCCn1nnc(NC(=O)c2cc3ccccc3o2)n1 | 10µM | ? | 5.8µM | ? | 19µM | 2.5µM
CCOC(=O)c1c(C)oc2c1c(C=NCc1ccccn1)c(O)c1ccccc12 | i | i | i | 18.4µM | ? | i
CCOC(=O)CC(NC(=O)c1cc2cc(OC)ccc2oc1=O)c1ccc(OC)cc1 (stereo not drawn) | i | nt | nt | nt | i | nt
O=C(N/N=C/c1c(O)n(Cc2ccccc2)c(=O)c2ccccc12)c1cccnc1 | i | i | i | ? | ? | i
CCOc1cc(C(c2c(C)[nH]n(-c3ccccc3)c2=O)c2c(C)[nH]n(-c3ccccc3)c2=O)ccc1O | i | nt | nt | nt | 12µM | nt
Cc1cc(C)n(CCOC(=O)c2sc3ccccc3c2Cl)n1 | i | i | i | ? | 8.5µM | i
O=C(c1ccc(-c2cccc(Cl)c2)o1)N1CCN(c2ccc([N+](=O)[O-])cc2)CC1 | i | i | i | ? | i | i
CC(=O)NS(=O)(=O)c1ccc(NC(=O)c2ccccc2F)cc1 | i | i | i | i | i | i
CCOc1ccc2nc(NC(=O)Nc3ccccc3)sc2c1 | 11µM | 1.4µM | ? | ? | 0.85µM | ?
O=C(NCCc1ccc(Cl)cc1)c1ccc2c(c1)OCO2 | nt | 1.78µM | ? | ? | 12µM | 1.78µM
O=C(NC1CCCCCC1)c1ccc2c(=O)n3c(nc2c1)CCCCC3 | 13µM | 2µM | 3.5µM | ? | 8.5µM | 2.8µM
COC(=O)c1ccc2c(=O)n(CCCCCC(=O)NCCc3ccc(Cl)cc3)c(=O)[nH]c2c1 | nt | nt | nt | nt | i | nt
CNc1cc([N+](=O)[O-])ccc1N/C=C/C(=O)c1cccs1 | i | i | i | ? | i | i
CCOC(=O)c1c(NC(=O)c2ccc(S(=O)(=O)N3CCC(C)CC3)cc2)sc2c1CCN(C)C2 | nt | nt | nt | nt | i | nt
Cc1ccc2[nH]c(O)c(N=NC(=O)c3ccc(NS(=O)(=O)c4cccs4)cc3)c2c1 | nt | i | i | i | 5.4µM | i
COc1ccc2c(c1)cc1c(=O)n(CC(=O)NC3CCCCC3)nc(C)n12 | i | nt | nt | nt | i | nt
Oc1c(Br)cc(/C=N/Nc2ccc(Cl)nn2)cc1Br | nt | i | i | i | i | i
Cc1ccc(-c2cc(C(F)F)n3ncc(C(=O)N4CCCc5ccccc54)c3n2)cc1 | i | i | i | i | i | i
CCc1ccc2nc(NC(=O)CCCc3cccs3)sc2c1 | i | ? | ? | ? | ? | i
CCCN(CCC)CCNC(=O)c1cc2c(=O)oc3ccc(C)cc3c2s1 | i | nt | nt | nt | i | nt
SMILES | SMN2 splice up | Rab9 prom act | ELG1 genotox | ELG1 repair inh | FLuc modulator | NPC1 prom act
Cn1c(=O)c2[nH]c(CCC(=O)O)nc2n(C)c1=O | i[9.22 µM] | nt | nt | nt | nt | nt
CCc1ccc(-n2c(=O)c3c4c(sc3n(CC(=O)N3CCCCC3CC)c2=O)CCC4)cc1 (stereo not drawn) | i | nt | nt | nt | i | nt
COc1cc(/C=N/NC(=O)c2ccc3c(c2)OCCO3)cc(Cl)c1O | nt | i | i | ? | 13µM | i
COc1c(C)cccc1C(=O)Nc1ccc(CN2CCOCC2)cc1 | 16µM | 2.5µM | ? | ? | 17µM | 3.2µM
C/C(=N\NC(=O)c1cccc(C)c1)c1cccc(NC(=O)c2ccco2)c1 | i | i | i | i | 15µM | i
CCN(Cc1nc2cc(Cl)ccc2c(=O)[nH]1)C(=O)c1cccc(NC(=O)c2cccs2)c1 | nt | i | i | 16µM | ? | i
Cc1cc(C(=O)CSc2nnc(Nc3ccccc3)s2)c(C)n1CC1CCCO1 (stereo not drawn) | i | i | i | 18µM | 11µM | i
COc1cccc(Oc2ccc(C(F)(F)F)cc2N)c1 | i[1.84 µM] | i | ? | ? | 23.9µM | i
O=C1NC(=O)/C(=C\c2ccc(OCc3ccccc3)cc2)S1 | nt | i | i | ? | 19µM | i
Cc1ccc(S(=O)(=O)Oc2ccc(C)cc2/C=N/N=C2\NC(=O)C(C)S2)cc1 (stereo not drawn) | i | ? | ? | ? | 9.5µM | i
COC(=O)C1=C(C)N(Cc2ccc(OC)cc2)C(=O)/C1=C\c1ccco1 | nt | i | i | 18µM | i | i
Cc1cccc(NC(=O)c2oc3ccc(S(=O)(=O)N4CCC5(CC4)OCCO5)cc3c2C)c1C | nt | nt | nt | nt | i | nt
O=C(COc1ccc(CO)cc1)Nc1ccc(F)cc1 | i | i | ? | ? | i | i
CC(C)Oc1ccc(C(=O)NCC(c2ccc(N(C)C)cc2)N2CCCC2)cc1 (stereo not drawn) | nt | nt | nt | nt | i | nt
O=C1c2cccc3cccc(c23)C(=O)N1CC1CCN(S(=O)(=O)c2ccc(F)cc2)CC1 | i | i | i | 20.6µM | i | i
COCCCNC(=O)c1ccc(-n2nc(C(F)(F)F)cc2-c2cccs2)cc1 | i | i | i | ? | i | i
CC(C)(C)c1ccc(OCCOCCn2c(-c3ccc(Cl)cc3)nc3ccccc3c2=O)cc1 | i | nt | nt | nt | i | nt
CC(=O)c1c(C)[nH]c(C(=O)OCC(=O)Nc2cccnc2Cl)c1C | nt | nt | i | ? | nt | nt
Cc1ccc(C)c(N2CCN(C(=O)CN(C)S(=O)(=O)c3ccc4c(c3)CCC(=O)N4)CC2)c1 | i | i | i | 23.1µM | i | i
COc1ccc(N)c2c1C(=O)c1ccccc1C2=O | ? | ? | ? | ? | 23.9µM | i
Cc1cccc(-n2cnc3cc(C(=O)N4CCCCC4)ccc32)c1 | ? | ? | i | ? | 23.9µM | ?
COc1ccc(NC(=O)C(=O)NCCC2CCCCN2S(=O)(=O)c2cccs2)cc1 (stereo not drawn) | nt | i | i | i | i | i
COc1ccc(C2(c3ccc(OC)cc3)NC(=O)N(CC(=O)N(C)c3ccccc3)C2=O)cc1 | nt | 2.2µM | ? | ? | 19µM | 3.5µM
O=C(O)c1ccc2c(c1)C(=O)N(CCc1ccccc1)C2=O | nt | i | i | i | i | i
